Reference: PubChem BioAssay (NCI)
About 83,000 compounds went through this panel and 20% of them were active in at least one assay; those are over-represented in the sample as a whole.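 Plates (96-well) were seeded with cells, treated with compound at one concentration, and incubated for 48 hours before percent growth was determined.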 Unmarked numbers belong to inactive results. The source made the active and inactive calls. The calls were made as follows: active = growth percent below 10; inactive = the rest.

Each compound was assayed on MDA-MB-468 breast (assay: NCI-60 one-dose screen, 48 h (100 = growth as untreated, 0 = no growth, -100 = all killed)). Details: 10 µM unless noted.

Row | Structure (SMILES) | growth
1 | COc1ccc(C(=O)c2cc(OC)c3c(c2)OCO3)cc1O | 0.266% (active)
2 | CC1(C)C(=NO)C(C)(C)C1=NO | 103%
3 | Cc1c(C(=O)N[C@@H](Cc2ccccc2)C(=O)C(=O)NCc2ccc(F)cc2)[nH]c2ccccc2c1=O | 94.5%
4 | Cc1c(Cl)ccc2c(C(=O)Cl)cc(-c3ccccc3)nc12 | 101%
5 | CCN(CC)CCCC(C)Nc1cc(-c2cccc(OC(F)(F)F)c2)nc2ccc(N3CCCC3)cc12 (stereo not given) | -56.3% (active)
6 | CN1CCN(CC(=O)Nc2nc3c(s2)Nc2cc(Cl)c(Cl)cc2NC3=O)CC1 | 114%
7 | CC(=O)Nc1c(Cl)cc2c(c1Cl)Cc1ccccc1-2 | 70.6%
8 | COc1ccc(-c2nc(N=Nc3c(O)[nH]c4ccccc34)nc(N3CCOCC3)c2C#N)cc1 | 71%
9 | O=C1N=C(c2c(-c3[nH]c(=O)c4ccc(Br)cc4c3O)c(O)c3ccccc3c2O)C(=O)c2cc(Br)ccc21 | -11.5% (active)
10 | Cc1[nH]c(C(=O)Nc2ccc(C(=O)NCCN)cc2OC(C)C)c(Cl)c1Cl | -43.6% (active)
11 | COc1cc(N2CCC(N3CCN(C)CC3)CC2)ccc1Nc1ncnc(Nc2ccccc2S(=O)(=O)C(C)C)n1 | 110%
12 | Cn1cc(-c2nc3c(F)cc4[nH]ncc4c3c3c2CCCC3)c(C(F)(F)F)n1 | 33%
13 | O=S(=O)(NCCCNc1nccc(-c2c(-c3cccc(F)c3)nc3sccn23)n1)c1cccc(F)c1 | 33%
14 | COc1cc(C(=O)/C=C/c2c(-c3ccc(F)cc3)nc3sccn23)cc(OC)c1OC | 12.8%
15 | Cc1sc(N=Nc2ccc(N(C)C)cc2)[n+]([O-])c1C | 75.2%
16 | Nc1ccn(C2O[C@H](CO)[C@@H](O)[C@H]2O)c(=O)n1 (stereo not given in full) | 96.8%
17 | COC(=O)c1nc(-c2ccccc2)oc1S(=O)(=O)N1CCN(c2ccc(OC)cc2)CC1 | 22.6%
18 | CC(C)Cc1ccc([C@H](C)C(=O)O)cc1 | 113%
19 | CC(=O)/C(Cc1ccccc1)=N/O | 99.1%
20 | Cc1ccc(/C=N/NC(=O)CSc2nc3ccccc3c(=O)n2Cc2ccc(S(N)(=O)=O)cc2)cc1 | 81.2%
21 | COc1ccc(/C=C/C(=O)c2cc(OC)c(OC)c(OC)c2)cc1OCC(=O)Nc1nc2ccc(OC(F)(F)F)cc2s1 | 55.1%
22 | COc1cc(-c2nc(SCCC(C)C)nc(Nc3ccccc3)c2C#N)cc(OC)c1OC | 112%
23 | CC/C(=C(/c1ccc(OCCN(C)C)cc1)c1ccc(OC(=O)CCCCC(=O)c2c(C)[nH]c(/C=C3\N=C(c4ccc[nH]4)C=C3OC)c2C)cc1)c1ccccc1 | 47.5%
24 | CC(=O)Nc1ccc(CC[C@H]2CCC/C=C/[C@@H]3C[C@H](O)C[C@H]3[C@H](O)/C=C/C(=O)O2)cc1 | -23.5% (active)
25 | CC(C)C(=O)Nc1ncc(C(=O)NCCN(Cc2ccccc2)C(=O)c2ccc(S(=O)(=O)Nc3ccccc3)cc2)s1 | 80.3%
